From PubChem BioAssay
SENP7 block: inhibitors of human SENP7 protease | Q9BQF6 | recombinant SENP7, Z-RLRGG-aminoluciferin luminescence, 40 min | inhibition, % at 5 µM | hit rate 1.5% among 330,000 | AID 434973;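 active = inhibition above about 50% at the single test dose, limit read from the data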;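 note: plate controls were DMSO with enzyme for no effect and no enzyme buffer wells for full effect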
Target sequence (Q9BQF6 706-1050 limits assumed): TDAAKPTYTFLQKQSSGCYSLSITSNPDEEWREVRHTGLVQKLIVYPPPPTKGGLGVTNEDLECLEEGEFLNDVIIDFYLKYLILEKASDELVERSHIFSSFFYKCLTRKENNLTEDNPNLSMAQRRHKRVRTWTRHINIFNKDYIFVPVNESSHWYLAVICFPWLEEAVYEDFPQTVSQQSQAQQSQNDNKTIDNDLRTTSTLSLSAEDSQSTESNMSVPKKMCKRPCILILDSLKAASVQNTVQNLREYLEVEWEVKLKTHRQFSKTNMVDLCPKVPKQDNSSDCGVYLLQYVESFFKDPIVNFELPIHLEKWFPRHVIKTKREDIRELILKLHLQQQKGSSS
SENP8 block-1: SENP8 protease inhibition | AID 2540 | inhibition, % at 10 µM | purified SENP8, Z-RLRGG-aminoluciferin cleavage, luminescence | hit rate 1.2% among 330,000 | Q96LD8; in the data active = inhibition above about 50%
Target sequence (Q96LD8 whole entry, looked up): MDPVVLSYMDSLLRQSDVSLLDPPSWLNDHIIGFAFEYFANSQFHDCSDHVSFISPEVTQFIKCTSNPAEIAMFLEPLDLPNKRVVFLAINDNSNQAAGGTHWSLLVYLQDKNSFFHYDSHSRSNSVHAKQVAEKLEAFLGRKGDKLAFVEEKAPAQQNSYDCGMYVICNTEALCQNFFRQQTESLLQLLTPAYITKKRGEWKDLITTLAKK
HSP90 inh: HSP90 refolding inhibition in rabbit reticulocyte lysate. luciferase refolding luminescence, 3 h. inhibition, % at 5.6 µM. hit rate 0.91% among 290,000;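 active = inhibition above the screen-wide mean plus 3 SD, computed separately per campaign, cut at about 16% in these data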;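 note: 0% = DMSO wells and 100% = 60 µM geldanamycin wells; inhibitors lower the luminescence because luciferase stays unfolded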
SENP8 block-2: inhibitors of human SENP8 protease. Q96LD8. inhibition, % at 20 µM. AID 602440. hit rate 0.64% among 360,000. recombinant SENP8, Nedd8 substrate fluorescence; in the data active = inhibition mostly above about 40%, no sharp cut-off; inactive = mostly below about 27%
SENP6 inh: inhibitors of human SENP6 protease | hit rate 1.8% among 330,000 | Q9GZR1 | inhibition, % at 10 µM | Recombinant SENP6 catalytic domain, aminoluciferin luminescence;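 active = inhibition above about 50% at the single tested dose, limit read from the data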;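 note: plate controls were DMSO wells with enzyme for no effect and DMSO wells lacking enzyme for full effect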
LGR2 antag: blocks bursicon-induced cAMP signaling via Drosophila LGR2; HEK293 LGR2, CRE-luciferase, bursicon-stimulated, 4 h; inhibition, % at 9.99 µM; hit rate 0.35% among 380,000;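 active = drop in luminescence signal, shown as inhibition above about 50% in the replicate tests, limit read from the data, passing the limit was not always enough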;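 note: agonist challenge used bursicon conditioned medium at about half maximal strength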
SENP8 conf: SENP8 (human) inhibition, single concentration confirmation. inhibition, % at 25 µM. hit rate 15% among 1,400. purified SENP8, Nedd8-AMC/pro-Nedd8 cleavage fluorescence, 30 min. shares compounds with SENP8 block-2; in the data active = inhibition mostly above about 39%, no sharp cut-off; inactive = mostly below about 34%
An asterisk follows results filed as active; i = inactive; . = no result given. The list is not random: actives were taken first. Their share in the collection is about 2.3%.

SMILES	SENP7 block	SENP8 block-1	HSP90 inh	SENP8 block-2	SENP6 inh	LGR2 antag	SENP8 conf
CCOC(=O)CC(=O)Nc1ccc(C)cc1	3	5	-2	40*	0	.	12
CCN1CCN(c2ccc(NC(=O)c3ccc([N+](=O)[O-])o3)cc2Cl)CC1	.	.	8	52*	.	-37	20
COc1ccc(CCC(C)NC2CCCCCCC2)cc1 (stereo not drawn)	1	-3	0	49*	-53	11	-7
CCOC(=O)c1nn(-c2ccccc2C)c(=O)c2c(N)scc12	1	-4	2	47*	46	-5	41
CCN(CC)c1ccc(C=Nc2ccc(N(C)C)cc2)c(O)c1	6	-13	4	52*	17	.	32
C[C@@H]1CN([C@H](C)CO)C(=O)c2cc(/C=C/c3ccccc3)cnc2O[C@@H]1CN(C)C(=O)Nc1ccc(C(F)(F)F)cc1	.	.	.	.	.	18	.
O=C1CCCC2=C1C1(O)C(=O)c3ccccc3C1(O)O2 (stereo not drawn)	28	12	-1	51*	21	.	89*
Cc1cccc(-c2ccc([C@H]3[C@H](CO)N4C(=O)CN(C(=O)c5ccccc5)C[C@@H]34)cc2)c1	.	.	.	.	.	1	.
CC(=O)Nc1cccc(-c2cn3ccccc3n2)c1	-3	-11	1	-288	-12	-31	.
Cc1nc(C)n(C)c(=O)c1-c1ccccc1	-6	-8	-5	40*	-21	4	5
Cc1cccc2c(=O)n3c(cc12)-c1[nH]c2ccccc2c1CC3	.	.	.	i	.	-15	.
CC(=O)N1[C@@H]2c3ccc(-c4cccnc4)c(=O)n3C[C@@H]2[C@@H](CO)[C@@H]1C(=O)N1CCc2ccccc2C1	.	.	.	.	.	-13	.
CC(=O)OC1CCC2(C)C(=CCC3C2CCC2(C)C3CC3OC4(CCC(C)CN4)C(C)C32)C1 (stereo not drawn)	4	-8	1	51*	-8	.	13
O=C(C[C@H]1CC[C@@H](NS(=O)(=O)c2ccccc2)[C@H](CO)O1)N1CCN(c2ccccc2)CC1	.	.	.	.	.	6	.
Cc1ccc(Cc2cnc(NC(=O)c3cccs3)s2)cc1	0	-19	4	-39	1	.	.
COc1ccc(-c2cn3cc(Cl)ccc3n2)cc1OC	6	1	9	-271	2	-33	.
O=C(C[C@@H]1C=C[C@@H](NS(=O)(=O)c2ccccc2)[C@@H](CO)O1)NCc1ccc(Cl)c(Cl)c1	.	.	.	.	.	24	.
CCC(=O)N(C)C[C@@H]1Oc2cc(C#Cc3ccccn3)ccc2S(=O)(=O)N([C@@H](C)CO)C[C@@H]1C	.	.	.	.	.	-5	.
COC(=O)/C(=C/Nc1ccc(O)cc1)[N+](=O)[O-]	18	-31	-2	74*	-6	.	17
CCOC(=O)c1c(-c2cccc([N+](=O)[O-])c2)csc1NC(=O)CCCOc1ccccc1OC	.	.	2	45*	.	.	26
C/C=C/c1ccc2c(c1)O[C@H](CN(C)C(=O)C1CC1)[C@H](C)CN([C@H](C)CO)S2(=O)=O	.	.	.	.	.	-5	.
Oc1ccc(N2CCN(Cc3ccc(OCCCN4CCCCC4)cc3)CC2)cc1	-9	-3	4	40*	9	-1	13
Cc1ccc(S(=O)c2ccc([N+](=O)[O-])c3nonc23)cc1 (stereo not drawn)	.	.	.	61*	.	0	43
CSCC[C@H](N)C(=O)N1CCC(C(=O)N[C@H](C(=O)NCc2ccccc2F)C(C)C)CC1	-4	-3	-2	48*	-5	19	-6
Cc1ccc(S(=O)(=O)N[C@H]2CC[C@@H](CC(=O)N3CCN(c4ccccc4)CC3)O[C@@H]2CO)cc1	.	.	.	.	.	0	.
SMILES	SENP7 block	SENP8 block-1	HSP90 inh	SENP8 block-2	SENP6 inh	LGR2 antag	SENP8 conf
O=C(CSc1nc2ccccc2[nH]1)c1c[nH]c2ccccc12	3	-4	-3	26	-10	-25	.
CCS(=O)(=O)N1CCC2(CC1)CN(Cc1cccnc1)[C@@H](CO)c1c2c2ccc(OC)cc2n1C	.	.	.	.	.	1	.
O=C(O)c1ccc(N/N=C/C=C/c2ccc([N+](=O)[O-])o2)cc1	6	-7	3	45*	27	-9	28
Cc1ccc(S(=O)(=O)Nc2ccc3c(c2)C(=O)N([C@@H](C)CO)C[C@@H](C)[C@H](CN(C)S(=O)(=O)c2ccc(F)cc2)O3)cc1	.	.	.	.	.	3	.
O=C(NCc1ccc2c(c1)OCO2)C1CC(c2cccc(Br)c2)=NO1 (stereo not drawn)	-4	-8	1	40*	-21	.	11
CCCN1C[C@@H](C)[C@@H](OC)CN(C)C(=O)c2cc(NC(=O)NC3CCCCC3)ccc2OC[C@@H]1C	.	.	.	.	.	9	.
O=C(Nc1ccccc1C(=O)O)c1ccccc1	-1	21	4	-3	30	.	.
C(=C\c1nc(-c2ccncc2)no1)/c1ccccc1	18	4	-5	8	-11	-82	.
COc1ccccc1C=NN=Cc1ccccc1O	.	.	.	22	.	-67	.
CCOC(=O)N1CCC(Nc2ccc(N3C(=O)C4CCCCC4C3=O)cc2[N+](=O)[O-])CC1 (stereo not drawn)	8	1	-1	38*	-22	-8	22
C[C@@H]1CN(c2nc3nonc3nc2N2CCSCC2)C[C@H](C)O1	-5	1	3	41*	-4	-15	19
O=C(OCn1nnc2ccccc2c1=O)C1CCCCC1	6	-5	-2	42*	-31	.	12
C[C@@H]1CN([C@@H](C)CO)C(=O)Cc2cc(NC(=O)c3ccncc3)ccc2O[C@H]1CN(C)C(=O)Nc1ccccc1	.	.	.	.	.	5	.
CC(C)NC(=O)Nc1ccc2c(c1)C(=O)N([C@@H](C)CO)C[C@H](C)[C@@H](CN(C)S(=O)(=O)c1ccc(Cl)cc1)O2	.	.	.	.	.	10	.
CCC(=O)Nc1ccc2c(c1)OC[C@@H](C)N(C(=O)CC)C[C@@H](C)[C@@H](OC)CN(C)C2=O	.	.	.	.	.	15	.
Cc1ccc(C(=O)N2C(=S)C(c3ccc(F)cc3)=NC23CCN(C)CC3)cc1	0	-18	-4	66*	-6	-13	58*
Cc1ccccc1NNC(N)=S	10	-2	1	51*	3	1	11
CCC(CC)C(=O)N(C)c1c(C)nc2c(OCC=C(C)C)cccn12	.	.	.	40*	.	.	26
